Assay [1] concerns DLD1. In words: cell viability (CellTiter-Glo) relative to plate median (fraction of plate median); higher = more viable cells. The settings on record: 5 µM; treatment time 24 h; reporter: 7TFP. In a few lines:
(§1)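 On parallel plates, a Tecan F500 reader recorded either firefly luciferase or CellTiterGlo luminescence. The plates held colorectal cancer cells stably transduced with lentiviral TCF/Wnt firefly luciferase reporters (7TFP or TCF4/Wnt), seeded in 384-well format and treated 24 h later with library compounds at a final 5 µM for 24 h. Per-well signals were normalised to the plate median (webcellHTS2, additive, no log transformation), and two independent replicates were averaged.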
A general note: In ATP-based viability assays light output follows the ATP content of the culture.

For another assay, the system named is HCT116. The assay is described as above. The conditions noted are these: 5 µM; treatment time 24 h; reporter: TCF4/Wnt. In a few lines:
as §1

Assay [2] deals with SW480. The assay is described as above. The conditions noted are these: 5 µM; treatment time 24 h; reporter: 7TFP. In a few lines:
as §1

The test system of assay [3] is DLD1. In words: TCF/Wnt firefly luciferase reporter signal relative to plate median (fraction of plate median); higher = higher Wnt reporter signal. The settings on record: 5 µM; treatment time 24 h; reporter: 7TFP. In a few lines:
as §1

Assay [4] has as its system SW480. The description is as above. The conditions noted are these: 5 µM; treatment time 24 h; reporter: 7TFP. In a few lines:
as §1

± gives the standard deviation of the averaged measurements.

This is an account of results in the supplement of paper PMC6522484.

Consider `COc1ccc(CCN2CCC(Nc3nc4ccccc4n3Cc3ccc(F)cc3)CC2)cc1`, for which the cell viability with DLD1 [1] turned out to be 0.977 ± 0.089; with HCT116, 0.982 ± 0.069; with SW480 [2] it was 1.06 ± 0.021. In addition, the “TCF/Wnt firefly luciferase reporter signal” value in the assay with DLD1 [3] was 1.01 ± 0.017; with SW480 [4], 1.035 ± 0.0071.
The corresponding values for `CC(C)(O)[C@@H]1[C@H]2OC(=O)[C@@H]1[C@]1(O)C[C@H]3O[C@]34C(=O)O[C@H]2[C@]14C` are 1.03 ± 0.046, 0.949 ± 0.021, 1.025 ± 0.0071, 1.02 ± 0.17 and 1.04 ± 0.089.
As to `NC(N)=NOCC[C@H](N)C(=O)O`, the results for the cell viability in the assay on DLD1 [1], with HCT116 and in the assay on SW480 [2] were 1.08 ± 0.092, 1.03 ± 0.035 and 1.03 ± 0.035, respectively. Besides, the “TCF/Wnt firefly luciferase reporter signal” value was 1.05 ± 0.042 in the assay with DLD1 [3] and 0.991 ± 0.013 in the assay with SW480 [4].
For `N#Cc1nn(-c2c(Cl)cc(C(F)(F)F)cc2Cl)c(N)c1[S+]([O-])C(F)(F)F` (stereo not given), the figures for the cell viability with DLD1 [1], in the assay with HCT116 and with SW480 [2] were 1.02 ± 0.045, 1.04 ± 0.028 and 1.005 ± 0.0071, respectively. The results for the “TCF/Wnt firefly luciferase reporter signal” value with DLD1 [3] and in the assay on SW480 [4] were 1.01 ± 0.05 and 1.015 ± 0.0071, respectively.
The corresponding values for `CCCCCCCCCCCCOC(=O)[C@H]1OC(=O)[C@H](O)[C@H]1C(=O)OO` [Cinatrin C1] are 1.03 ± 0.11, 1.02 ± 0.033, 0.995 ± 0.035, 0.905 ± 0.054 and 0.977 ± 0.033.
The matching figures for `Cc1cccc(C)c1NC1=NCCCS1`: 1.04 ± 0.073, 1.01 ± 0.036, 0.992 ± 0.012, 1.07 ± 0.05 and 1.02 ± 0.083.
The corresponding values for `O=C(O)CC[N+](=O)[O-]` [BOVINOCIDIN (3-nitropropionic acid)] are 0.951 ± 0.025, 1.05 ± 0.042, 0.986 ± 0.02, 1.01 ± 0.042 and 1.05 ± 0.1.
Turning to `C[C@@H]1O[C@@H](O[C@H]2C[C@@H](O)[C@]3(CO)[C@H]4[C@H](O)C[C@]5(C)[C@@H](C6=CC(=O)OC6)CC[C@]5(O)[C@@H]4CC[C@]3(O)C2)[C@H](O)[C@H](O)[C@H]1O`, the cell viability with DLD1 [1] is 0.99 ± 0.085; with HCT116, 0.401 ± 0.29; with SW480 [2] it was 1.02 ± 0.14. Moreover, the “TCF/Wnt firefly luciferase reporter signal” value in the assay with DLD1 [3] is 0.128 ± 0.13; in the assay on SW480 [4], 0.146 ± 0.12.
On to `Cc1cc2c(C(C)C)c(O)c(O)c(C=O)c2c(O)c1-c1c(C)cc2c(C(C)C)c(O)c(O)c(C=O)c2c1O`, for which the cell viability was 0.974 ± 0.037 in the assay with DLD1 [1], 0.969 ± 0.044 in the assay with HCT116 and 0.976 ± 0.03 in the assay with SW480 [2]. Moreover, the “TCF/Wnt firefly luciferase reporter signal” value in the assay with DLD1 [3] was 0.966 ± 0.048; with SW480 [4], 1.04 ± 0.11.
The corresponding values for `CC(C)C[C@H](CN)CC(=O)O` are 1.03 ± 0.073, 1.05 ± 0.1, 1.04 ± 0.014, 1.09 ± 0.064 and 0.936 ± 0.011.
The matching figures for `COC1CC(OC2CCC3(C)C(CCC4C3CCC3(C)C(C5=CC(=O)OC5)CCC43O)C2)OC(C)C1OC1OC(COC2OC(CO)C(O)C(O)C2O)C(O)C(O)C1O` (stereo not given): 0.873 ± 0.11, 0.969 ± 0.0099, 0.964 ± 0.044, 1.14 ± 0.042 and 1.03 ± 0.098.
The corresponding values for `C[C@]12CCC(=O)C[C@@H]1CC[C@@H]1[C@@H]2CC[C@]2(C)C(=O)CC[C@@H]12` [5alpha-ANDROSTAN-3,17-DIONE] are 0.895 ± 0.095, 1.07, 0.959 ± 0.052, 0.959 ± 0.086 and 0.9525 ± 0.005.
On to `COC(=O)[C@H]1O[C@@H]2C[C@H]3O[C@@H](n4cnc5c(N)ncnc54)[C@H](OC)[C@H]3O[C@@]2(O)[C@@H](O)[C@@H]1O` [Herbicidin B], for which the cell viability came to 0.988 ± 0.032 with DLD1 [1], 1.04 ± 0.081 in the assay on HCT116 and 1.05 ± 0.021 with SW480 [2]. Besides, the results for the “TCF/Wnt firefly luciferase reporter signal” value in the assay with DLD1 [3] and with SW480 [4] were 0.857 ± 0.061 and 0.945 ± 0.051, respectively.
The corresponding values for `CC(C)=CCOc1c2occc2cc2ccc(=O)oc12` are 1.03 ± 0.086, 0.997 ± 0.1, 1.01 ± 0.014, 1.12 ± 0.05 and 0.998 ± 0.16.
The corresponding values for `CN(C)C(=O)Oc1ccc[n+](C)c1` are 1.04 ± 0.042, 1.04 ± 0.11, 1.02, 1.08 ± 0.078 and 1.05 ± 0.035.
On to `COc1cc2c(cc1O)CCN[C@@H]2C`, for which the cell viability with DLD1 [1] stood at 0.997 ± 0.0014; in the assay on HCT116 it was 1.06 ± 0.099; in the assay with SW480 [2] it was 1.015 ± 0.0071. Moreover, the “TCF/Wnt firefly luciferase reporter signal” value was found to be 0.89 ± 0.16 in the assay on DLD1 [3] and 0.966 ± 0.049 with SW480 [4].
The matching figures for `CCN1C[C@]2(OC(=O)c3ccccc3NC(C)=O)CC[C@H](OC)[C@@]34[C@@H]2C[C@@H]([C@@H]13)[C@@]1(O)C[C@H](OC)[C@H]2C[C@@H]4[C@]1(O)[C@H]2OC`: 0.987 ± 0.033, 0.988 ± 0.032, 0.9965 ± 0.005, 0.905 ± 0.083 and 0.98 ± 0.057.
For the compound `CC(C)CC(N(C)C)C1(c2ccc(Cl)cc2)CCC1` (stereo not given), the cell viability in the assay on DLD1 [1] turned out to be 0.917 ± 0.072; in the assay on HCT116, 0.924 ± 0.013; in the assay on SW480 [2], 1.02 ± 0.042. In addition, the “TCF/Wnt firefly luciferase reporter signal” value in the assay on DLD1 [3] was determined as 0.991 ± 0.042; with SW480 [4], 0.87 ± 0.073.
The matching figures for `Oc1ccc2c3c1O[C@H]1[C@@H](O)CC[C@@]4(O)[C@@H](C2)N(CC2CCC2)CC[C@]314`: 1 ± 0.067, 1 ± 0.014, 0.942 ± 0.082, 0.979 ± 0.03 and 1.06 ± 0.064.
The corresponding values for `CCOC(=O)C1C(C=C(C)C)C1(C)C` (stereo not given) are 0.913 ± 0.11, 0.961 ± 0.038, 0.932 ± 0.05, 0.906 ± 0.064 and 1.02 ± 0.035.
Turning to `CC(C)=CCC[C@]1(C)C=Cc2c(O)c3c(c(CC=C(C)C)c2O1)O[C@]12C(=C[C@@H]4C[C@H]1C(C)(C)O[C@@]2(C/C=C(/C)C(N)=O)C4=O)C3=O`, the cell viability in the assay with DLD1 [1] turned out to be 0.976 ± 0.049; with HCT116, 0.9335 ± 0.00071; with SW480 [2], 1.03 ± 0.021. Further, the figures for the “TCF/Wnt firefly luciferase reporter signal” value in the assay on DLD1 [3] and with SW480 [4] were 0.947 ± 0.011 and 0.895 ± 0.1, respectively.
The matching figures for `COc1cc2ccc(=O)oc2c2ccoc12`: 0.932 ± 0.077, 1.01 ± 0.02, 0.9355 ± 0.0035, 0.968 ± 0.17 and 0.996 ± 0.063.
Regarding `[N-]=[N+]=CC(=O)OC[C@H](N)C(=O)O`, the cell viability was determined as 0.717 ± 0.18 in the assay on DLD1 [1], 0.887 ± 0.092 in the assay on HCT116 and 1.07 ± 0.028 with SW480 [2]. The “TCF/Wnt firefly luciferase reporter signal” value with DLD1 [3] came to 0.977 ± 0.047; with SW480 [4], 0.989 ± 0.044.
The matching figures for `COc1ccc2c(c1O)-c1c(OC)c(OC)cc3c1[C@H](C2)N(C)CC3`: 0.993 ± 0.067, 1.055 ± 0.0071, 1 ± 0.035, 0.885 ± 0.089 and 0.926 ± 0.012.
As to `O=C([O-])Cc1ccccc1.[Na+]`, the values for the cell viability with DLD1 [1], in the assay with HCT116 and in the assay on SW480 [2] were 0.97 ± 0.0057, 0.906 ± 0.1 and 0.971 ± 0.021, respectively. Also, the “TCF/Wnt firefly luciferase reporter signal” value is 0.923 ± 0.04 in the assay with DLD1 [3] and 0.896 ± 0.0042 with SW480 [4].
